Compounds without any hit were thinned out: in the full panel of roughly 83,000, 20% have a hit.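 Percent growth is the endpoint: 0 to 100 indicates growth inhibition (40 means 60% inhibition), 0 means no net growth, and negative values indicate cell death.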 Values without a mark were called inactive. Calls of active or inactive are those of the source. The calls were made as follows: active = growth percent below 10; inactive = the rest.
What follows are molecules tested on MALME-3M melanoma (assay: NCI-60 one-dose screen, 48 h (100 = growth as untreated, 0 = no growth, -100 = all killed)). Settings: 10 µM.
`O=C1Nc2ccc(Cl)cc2/C1=C/c1cccc(OCc2ccccn2)c1` was tested, and the growth was -51.9% (active).
In the case of `CN1CCN(Cc2ccc(C(=O)Nc3cccc(Nc4ccc5cc(O)ccc5n4)c3)cc2C(F)(F)F)CC1`, the growth is reported as -88.7% (active).
Molecule `O=C(O)CCCCCCCCCCN1C(=O)/C(=C/c2cnc(-c3ccc(Cl)cc3)s2)SC1=S` has a growth of 80.6%.
In the case of `COc1ccc(NC(=O)Nc2ccc(OCC(=O)N=Nc3c(O)[nH]c4ccc([N+](=O)[O-])cc34)cc2)cc1`, the growth is reported as 94.5%.
With `C/C(=C\CC/C=C(\C)CC/C=C(\C)CC[C@@H](O)C(C)(C)O)CC/C=C(\C)CC[C@@H](O)C(C)(C)O` the growth was 44.8%.
Molecule `CCOC(=O)C1NN(c2ccc(S(N)(=O)=O)cc2)c2nc3nc(-c4cccs4)cc(-c4cccs4)c3c(=O)n21` (stereo unspecified) has a growth of 86.1%.
In the case of `CN(CCF)c1ccc(/C=C/C(=O)c2ccc(N)cc2O)cc1`, the growth is reported as 102%.
`C=C1CCC2C3(C)COC(c4c(F)cccc4F)OC3CCC2(C)C1CC(O)C1=CCOC1=O` (stereo unspecified) was tested, and the growth was 96.3%.
In the case of `O=C(Nc1cccc(-c2cn(-c3ccc4oc(=O)ccc4c3)nn2)c1)Nc1cc(C(F)(F)F)cc(C(F)(F)F)c1`, the growth is reported as 29.8%.
For `CN1CCCN(Cc2ccc(C(=O)Nc3cccc(Nc4ccc5cc(O)ccc5n4)c3)cc2C(F)(F)F)CC1`, the growth was 51%.
`N#Cc1c(NC(=O)c2ccc(C(F)(F)F)cc2C(F)(F)F)sc2c1CCC(=O)C2` was tested, and the growth was -86.8% (active).
For `O=C(c1ccc(O)cc1)C1[C@H](c2ccccc2Br)[C@@H](c2ccccc2)NC12C(=O)Nc1ccc(Br)cc12` (stereo partly specified), the growth was 78.7%.
Work on `COc1ccc(N2N=C(c3ccc4c(c3)OCCO4)CC2c2cccc(NC(=O)CCCNS(=O)(=O)c3ccc(F)cc3)c2)cc1` (stereo unspecified) yielded a growth of 79.7%.
For `C=C1CCC2C3(C)COC(c4ccccc4F)OC3CCC2(C)C1C/C=C1/C(=O)OCC1O` (stereo unspecified), the growth was -76.8% (active).
With `O=C(Nc1nc2ccc([N+](=O)[O-])cc2s1)Nc1ccccc1I` the growth was -5.11% (active).
Work on `COc1ccc(-c2ccc(/C=N/NC(=O)c3[nH]c4ccc(Br)cc4c3-c3ccccc3)s2)cc1` yielded a growth of 115%.
Work on `Brc1ccc(/C=N/Nc2ncnc3sc4c(c23)CCN(Cc2ccccc2)C4)cc1` yielded a growth of 38.7%.
With `CC(=O)Nc1ccc(-n2cnc3cc(-c4ccc(O)cc4)ccc32)cc1C` the growth was 58.9%.
In the case of `O=C(c1ccc(O)cc1)C1[C@H](c2ccc(Br)cc2)[C@@H](c2ccccc2)NC12C(=O)Nc1ccccc12` (stereo partly specified), the growth is reported as 43.6%.
In the case of `Nc1nnc(-c2c[nH]c3ccc(F)cc23)c(-c2c[nH]c3ncccc23)n1`, the growth is reported as 71.6%.
Work on `CN1CCN(c2ccc(C(=O)/C=C/c3ccc(C#N)cc3)cc2)CC1` yielded a growth of 90.4%.
`Cc1ccc(CSc2nc(-c3ccc(F)cc3)c(C#N)c(=O)[nH]2)cc1` showed a growth of 117%.
`CCCCCCCCCCCCCCCCCCCC(=O)NCCc1c[nH]c2ccc(OC(=O)NOCCOCCOCCOCCOCCOCCOCCOCCOCCOCCOCCOCCOCCOCCOCCOCCOCCOCCOCCOCCOCCOCCOC)cc12` was tested, and the growth was 8.02% (active).
Molecule `Cc1ccc(/C(N)=N/c2sc(-c3ccccc3)nc2-c2ccccc2)cc1` has a growth of 89.2%.

What follows are molecules tested on MDA-MB-231 breast in the same assay as above. Settings: 10 µM.
`O=C(Nc1ccc(I)cc1F)c1cc(-c2ccc(F)cc2F)ccc1O` was tested, and the growth was -1.69% (active).
For `COc1cccc(/C=C2\N=C(C)N(CCc3ccc(S(N)(=O)=O)cc3)C2=O)c1`, the growth was 104%.
In the case of `CC1=C2C(=C[C@@](C)(COCOCCCl)[C@@H]2O)C(=O)[C@](C)(O)C12CC2`, the growth is reported as -44.7% (active).
With `Nc1n[nH]c2cccc(C#Cc3cccc(NC(=O)Nc4cc(C(F)(F)F)cc(C(F)(F)F)c4)c3)c12` the growth was -93.4% (active).
With `O=C(N=Nc1c(O)[nH]c2ccc(Br)cc12)c1ccc2nc(-c3ccccc3)[nH]c2c1` the growth was -97.5% (active).
With `COc1cccc(-c2ccc(/C=N/NC(=O)c3[nH]c4ccc(Br)cc4c3-c3ccccc3)o2)c1` the growth was 23.6%.
`COc1cc2c(cc1OC)CN(CCCCOc1cc(O)c3c(=O)cc(-c4ccccc4)oc3c1)CC2` gave a growth of 38.5%.
With `COc1ccc(CCN2C(=O)/C(=C/c3csc(C#N)n3)SC2=S)cc1` the growth was 15.8%.
In the case of `N#Cc1c(NC(=O)c2ccc(C(O)(C(F)(F)F)C(F)(F)F)cc2)sc2c1CCC(=O)C2`, the growth is reported as -89.7% (active).
In the case of `Cn1cc(-c2cc(N)n3nc(-c4c[nH]c5ccc(Br)cc45)cc3n2)c2cc(Br)cnc21`, the growth is reported as -82.5% (active).
With `COc1ccccc1[C@H]1C(C(=O)c2ccc(Cl)cc2)C2(N[C@@H]1c1ccccc1)C(=O)Nc1ccccc12` (stereo partly specified) the growth was -71.9% (active).
`CC(=O)Nc1ccc(-c2cn(-c3cccc(C(=O)Nc4cc(C(F)(F)F)cc(C(F)(F)F)c4)c3)nn2)cn1` was tested, and the growth was -72.5% (active).
`CCCCCCCCCCCCCCCCCCCC(=O)NCCc1c[nH]c2ccc(OC(=O)CCCC(=O)OCCOOCCOOCCOOCCOOCCOOCCOOCCOOCCOOCCOOCCOOCCOOCCOC)cc12` showed a growth of 44.5%.
`O=C1Nc2ccc(Cl)cc2/C1=C/c1cccc(OCc2ccccn2)c1` was tested, and the growth was -50.8% (active).
For `CN1CCN(Cc2ccc(C(=O)Nc3cccc(Nc4ccc5cc(O)ccc5n4)c3)cc2C(F)(F)F)CC1`, the growth was -55% (active).
`O=C(O)CCCCCCCCCCN1C(=O)/C(=C/c2cnc(-c3ccc(Cl)cc3)s2)SC1=S` showed a growth of 48.9%.
In the case of `COc1ccc(NC(=O)Nc2ccc(OCC(=O)N=Nc3c(O)[nH]c4ccc([N+](=O)[O-])cc34)cc2)cc1`, the growth is reported as 56%.
`C/C(=C\CC/C=C(\C)CC/C=C(\C)CC[C@@H](O)C(C)(C)O)CC/C=C(\C)CC[C@@H](O)C(C)(C)O` gave a growth of 61.4%.
Molecule `CCOC(=O)C1NN(c2ccc(S(N)(=O)=O)cc2)c2nc3nc(-c4cccs4)cc(-c4cccs4)c3c(=O)n21` (stereo unspecified) has a growth of 88.8%.
`CN(CCF)c1ccc(/C=C/C(=O)c2ccc(N)cc2O)cc1` showed a growth of 95.7%.
Work on `C=C1CCC2C3(C)COC(c4c(F)cccc4F)OC3CCC2(C)C1CC(O)C1=CCOC1=O` (stereo unspecified) yielded a growth of 91.1%.
For `O=C(Nc1cccc(-c2cn(-c3ccc4oc(=O)ccc4c3)nn2)c1)Nc1cc(C(F)(F)F)cc(C(F)(F)F)c1`, the growth was 34.7%.
Molecule `CN1CCCN(Cc2ccc(C(=O)Nc3cccc(Nc4ccc5cc(O)ccc5n4)c3)cc2C(F)(F)F)CC1` has a growth of 34.9%.
With `N#Cc1c(NC(=O)c2ccc(C(F)(F)F)cc2C(F)(F)F)sc2c1CCC(=O)C2` the growth was -74.4% (active).
Molecule `O=C(c1ccc(O)cc1)C1[C@H](c2ccccc2Br)[C@@H](c2ccccc2)NC12C(=O)Nc1ccc(Br)cc12` (stereo partly specified) has a growth of 46.3%.
`COc1ccc(N2N=C(c3ccc4c(c3)OCCO4)CC2c2cccc(NC(=O)CCCNS(=O)(=O)c3ccc(F)cc3)c2)cc1` (stereo unspecified) showed a growth of 69.2%.
`C=C1CCC2C3(C)COC(c4ccccc4F)OC3CCC2(C)C1C/C=C1/C(=O)OCC1O` (stereo unspecified) was tested, and the growth was -54% (active).
In the case of `O=C(Nc1nc2ccc([N+](=O)[O-])cc2s1)Nc1ccccc1I`, the growth is reported as 0.0164% (active).
Work on `COc1ccc(-c2ccc(/C=N/NC(=O)c3[nH]c4ccc(Br)cc4c3-c3ccccc3)s2)cc1` yielded a growth of 59.5%.
`Brc1ccc(/C=N/Nc2ncnc3sc4c(c23)CCN(Cc2ccccc2)C4)cc1` gave a growth of 22.1%.
Molecule `CC(=O)Nc1ccc(-n2cnc3cc(-c4ccc(O)cc4)ccc32)cc1C` has a growth of 49.3%.
In the case of `O=C(c1ccc(O)cc1)C1[C@H](c2ccc(Br)cc2)[C@@H](c2ccccc2)NC12C(=O)Nc1ccccc12` (stereo partly specified), the growth is reported as -40.8% (active).
In the case of `Nc1nnc(-c2c[nH]c3ccc(F)cc23)c(-c2c[nH]c3ncccc23)n1`, the growth is reported as 39.1%.
`CN1CCN(c2ccc(C(=O)/C=C/c3ccc(C#N)cc3)cc2)CC1` was tested, and the growth was 65.8%.
With `Cc1ccc(CSc2nc(-c3ccc(F)cc3)c(C#N)c(=O)[nH]2)cc1` the growth was 104%.
With `CCCCCCCCCCCCCCCCCCCC(=O)NCCc1c[nH]c2ccc(OC(=O)NOCCOCCOCCOCCOCCOCCOCCOCCOCCOCCOCCOCCOCCOCCOCCOCCOCCOCCOCCOCCOCCOCCOC)cc12` the growth was -74.1% (active).
In the case of `Cc1ccc(/C(N)=N/c2sc(-c3ccccc3)nc2-c2ccccc2)cc1`, the growth is reported as 82.5%.

Source: PubChem BioAssay (NCI)
